Drawing on PubChem BioAssay (NCI), this text covers growth inhibition for 41 compounds.

The nature of test [1]: NCI Yeast Anticancer Drug Screen. Data for the rad50 strain (AID 155).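 Also: 0% = growth of vehicle-only cultures of the same strain.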 The note with it: S. cerevisiae rad50 strain growth inhibition; at 50.0 µM; stronger effect = higher value. Summed up: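 Yeast carrying a defined DNA repair defect were exposed to test compounds, and growth was compared with vehicle-treated controls to give percent inhibition.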
A short description of test [2]: NCI Yeast Anticancer Drug Screen. Data for the mec2-1 strain (AID 157). The note with it: S. cerevisiae mec2-1 strain, at 50.0 µM, stronger effect = higher value. Summed up: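 Test agents were screened against the mec2-1 yeast strain, with defined DNA repair or cell cycle alteration. Growth was scored as inhibition against vehicle-only controls.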
Test [3] in a line: NCI Yeast Anticancer Drug Screen. Data for the sgs1 mgt1 strain (AID 161).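 Also: 0% = growth of cultures given vehicle only.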 The note with it: S. cerevisiae sgs1 mgt1 strain, at 50.0 µM, stronger effect = higher value. Summed up:
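Read-out: growth inhibition vs vehicle controls. Cells: mutant yeast strain deficient in DNA damage repair.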

Test [4] in a line: NCI Yeast Anticancer Drug Screen. Data for the cln2 rad14 strain (AID 165).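 Also: 0% = growth equal to vehicle treated cultures.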 The note with it: S. cerevisiae cln2 rad14 strain, at 50.0 µM, stronger effect = higher value. Summed up: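 Growth of compound-exposed yeast (cln2 rad14 genotype) measured and expressed as inhibition relative to vehicle.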
The nature of test [5]: NCI Yeast Anticancer Drug Screen. Data for the bub3 strain (AID 167). The note with it: S. cerevisiae bub3 mutant strain, at 50.0 µM, stronger effect = higher value. In short, it runs like this:
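Compounds were applied to a genetically altered yeast strain carrying a cell-cycle control defect. Growth inhibition was scored against vehicle-treated controls.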

Test [6] in a line: NCI Yeast Anticancer Drug Screen. Data for the mlh1 rad18 strain (AID 175). The note with it: S. cerevisiae mlh1 rad18 strain growth inhibition; at 50.0 µM; stronger effect = higher value. In short, it runs like this:
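In this whole-cell yeast screen, a strain with altered DNA damage repair is challenged with compound, and its growth is measured against matched vehicle-treated controls.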

About 79,000 compounds went through this panel and 15% of them were active in at least one assay; those are over-represented in the sample as a whole. A number with no mark means an inactive call. Active and inactive are the calls of the source. Rule as the data show it: active = growth inhibition above about 70%; inactive = the rest.

In the case of `N#Cc1nc(CC(=O)c2ccc(Cl)c(Cl)c2)c(CC(=O)c2ccc(Cl)c(Cl)c2)nc1C#N`, the growth inhibition was 12.1% in test [1]; 10.4% in test [2]; 9.2% in test [3]; 31.4% in test [4]; 27.6% in test [5]; 20.2% in test [6].
Take `CON`: the growth inhibition in test [1] was -16.2%; in test [2], -5.35%; in test [3] it was 2.4%; in test [4], -13.1%; in test [5], 0.3%; in test [6], -12.2%.
As to `C/C(=N\NC(=O)C(N)=O)c1c(O)cc(C)oc1=O`, the growth inhibition in test [1] is -29.1%; in test [2] it was 5.2%; in test [3] it was 11.6%; in test [4], -23.1%; in test [5], 1.8%; in test [6] it was 15.7%.
As to `COC1=C(OC)C(=O)C2=C(OCO2)C1=O`, the growth inhibition in test [1] is -1.05%; in test [2], 16.2%; in test [3] it was 4.2%; in test [4], -1.35%; in test [5] it was 16.5%; in test [6], -1.1%.
Turning to `CCC(O)CNCc1c2ccccc2cc2ccccc12` (stereo unspecified), the growth inhibition in test [1] was 20.1%; in test [2] it was 14.7%; in test [3], 22.1%; in test [4], 12.6%; in test [5], 1.95%; in test [6] it was 10.8%.
On to `O=C(OCC1OC(OC(=O)N(c2ccccc2)c2ccccc2)C(OS(=O)(=O)c2ccc([N+](=O)[O-])cc2)C1OC(=O)c1ccccc1)c1ccccc1` (stereo unspecified), for which the growth inhibition in test [1] is 34.1%; in test [2], -5.05%; in test [3] it was -5.05%; in test [4], -10%; in test [5], 0.1%; in test [6], 24%.
`CN(C)CCN(C=O)CCN(C)C`: the growth inhibition is 9.85% in test [1]; 3.95% in test [2]; 4.5% in test [3]; -9.1% in test [4]; 0.6% in test [5]; -0.2% in test [6].
With `CCOc1ccc2nc(NC(=O)C(=O)C(C(=O)c3ccccc3F)C3OC(=O)c4ccccc43)sc2c1` (stereo unspecified), the growth inhibition in test [1] is 10.9%; in test [2], 9%; in test [3] it was 2.65%; in test [4], 22.6%; in test [5], -1.2%; in test [6] it was 7%.
For `CN=C(NC)c1ccc(Cl)c(Cl)c1`, the growth inhibition in test [1] is 8.1%; in test [2], -5.4%; in test [3] it was -0.9%; in test [4] it was -31.2%; in test [5], 10.9%; in test [6], 11.8%.
Take `COc1ccc2[nH]cc(C(=O)C(=O)NC34CC5CC(CC(C5)C3)C4)c2c1`: the growth inhibition in test [1] is 12.7%; in test [2], 6%; in test [3] it was -5.2%; in test [4], -1.7%; in test [5], 16.2%; in test [6] it was -22.5%.
With `Cc1ccc(NC(=O)/C(Cc2nc3ccc([N+](=O)[O-])cc3[nH]c2=O)=N\NC(=O)C[n+]2ccccc2)c(C)c1`, the growth inhibition in test [1] was -7.5%; in test [2], -9.25%; in test [3] it was -4.3%; in test [4], 14.9%; in test [5], 15.3%; in test [6], -7.65%.
`CCN1C(NN)=NS(=O)(=O)c2ccccc21`: the growth inhibition was -31.1% in test [1]; -7.55% in test [2]; -15.2% in test [3]; -19.9% in test [4]; 8.2% in test [5]; 10.8% in test [6].
For `c1ccc(N=C2CCCCCC2)cc1`, the growth inhibition is -1.85% in test [1]; 14.2% in test [2]; -5.8% in test [3]; 7.15% in test [4]; -9.25% in test [5]; -6.7% in test [6].
Regarding `CC(C)=CCc1c(O)ccc(C(=O)C2C(c3c(O)cc(-c4cc5ccc(O)cc5o4)cc3O)C=C(C)CC2c2ccc(O)cc2O)c1O` (stereo unspecified), the growth inhibition is 87% (active) in test [1]; 90.7% (active) in test [2]; 90% (active) in test [3]; 89.4% (active) in test [4]; 88.2% (active) in test [5]; 87.9% (active) in test [6].
In the case of `O=c1[nH]c2c([N+](=O)[O-])cc(Cl)cc2nc1/C=C(\O)c1ccncc1`, the growth inhibition is 42.5% in test [1]; 8.75% in test [2]; 42.6% in test [3]; 9.45% in test [4]; 18.3% in test [5]; 51.4% in test [6].
Take `O=S(=O)(N=S(c1ccccc1)c1ccccc1)c1ccccc1`: the growth inhibition was -67% in test [1]; -66.2% in test [2]; -63.1% in test [3]; -20.9% in test [4]; -59.6% in test [5]; -51.2% in test [6].
As for `CCOC(=O)/C(I)=C/c1cc(OC)c(OC)c(OC)c1`, the growth inhibition in test [1] is -2.2%; in test [2], 15.5%; in test [3], 4.6%; in test [4], 13.9%; in test [5], 28.2%; in test [6], 19.9%.
Take `Cc1nc(C(N)=S)sc1C(=O)/C=C/c1c(O)ccc2ccccc12`: the growth inhibition in test [1] is 49.4%; in test [2], 9.55%; in test [3], 33.4%; in test [4], 23.8%; in test [5], 31.1%; in test [6], 40.3%.
In the case of `CCOC(=O)c1ccc(NC(=O)c2ccc(Cl)cc2Cl)cc1`, the growth inhibition in test [1] was -7.7%; in test [2] it was 18.6%; in test [3] it was 6.5%; in test [4] it was -18.1%; in test [5], 36.6%; in test [6] it was -4.25%.
For the compound `Cc1ccccc1S(=O)(=O)NSc1ccccc1[N+](=O)[O-]`, the growth inhibition was 28.2% in test [1]; -5.25% in test [2]; 33% in test [3]; 1.85% in test [4]; -12.8% in test [5]; 25.7% in test [6].
`NC(=O)c1ccccc1N1CCCCC1`: the growth inhibition in test [1] was 16.7%; in test [2] it was -0.2%; in test [3], 36%; in test [4], 21.5%; in test [5], 32.5%; in test [6], 22.4%.
With `COC(=O)NC1CCCCC1`, the growth inhibition is -2.5% in test [1]; -13.8% in test [2]; -4.6% in test [3]; 20.6% in test [4]; -8.2% in test [5]; -6.35% in test [6].
`CCC(C)CNCCO` (stereo unspecified): the growth inhibition in test [1] was 24.6%; in test [2], -7.1%; in test [3], 5.7%; in test [4], 0.35%; in test [5] it was -6.25%; in test [6], 11.3%.
`CC(C)(C)OC(=O)C(C1NC(C(=O)O)C(C)(C)S1)N1C(=O)c2ccccc2C1=O` (stereo unspecified): the growth inhibition in test [1] is -29.8%; in test [2] it was -43%; in test [3] it was -53.7%; in test [4], -42.1%; in test [5], -56.4%; in test [6], -17.4%.
In the case of `ClC1=C(Cl)C2(Cl)C=CC1(Cl)C2`, the growth inhibition in test [1] is 4.05%; in test [2], -3.05%; in test [3], 4%; in test [4], -14.2%; in test [5], 1.9%; in test [6] it was 6.6%.
For the compound `O=C1/C(=N\O)C2CCC1C2` (stereo unspecified), the growth inhibition in test [1] is -11.2%; in test [2] it was 0.75%; in test [3], 0.3%; in test [4], 2.5%; in test [5], -9.2%; in test [6] it was 0.85%.
As for `N/N=C(/CC(O)(C(F)(F)F)C(F)(F)F)c1ccccc1`, the growth inhibition is -10.8% in test [1]; -24.9% in test [2]; -13.9% in test [3]; -3.7% in test [4]; 3% in test [5]; 2.65% in test [6].
Consider `C=CCn1c(NCCN(CC)CC)nc2ccc(Cl)cc2c1=O`, for which the growth inhibition in test [1] is 47%; in test [2], 6.5%; in test [3], 31.8%; in test [4], 0.85%; in test [5] it was 11.8%; in test [6], 19.4%.
With `CC(C)(C)c1ccc2c(c1)C(C)(C)CCC2(C)C`, the growth inhibition in test [1] was 12.8%; in test [2] it was 0.8%; in test [3], 3.05%; in test [4] it was -52.6%; in test [5], 8.3%; in test [6], 19.2%.
For the compound `NC(=O)NC(=O)NCc1ccccc1`, the growth inhibition in test [1] is -1.35%; in test [2] it was 0.35%; in test [3], -12.8%; in test [4] it was -7.65%; in test [5], 6.6%; in test [6] it was -4.9%.
As to `O=C1C(O)=C(c2ccccc2)C(=O)N1c1ccccc1`, the growth inhibition in test [1] was -25.2%; in test [2] it was -9.05%; in test [3], -11.7%; in test [4], -62.5%; in test [5] it was 6.65%; in test [6], 9.5%.
For the compound `CC(c1ccccc1)n1cnc2c(Cl)ncnc21` (stereo unspecified), the growth inhibition in test [1] was 5%; in test [2], -16.7%; in test [3], 5.05%; in test [4], -0.5%; in test [5], 6.3%; in test [6], -17.2%.
`CCOC(=O)C1=C(C)N(c2ccccc2)C2=C(C(=O)N(c3ccccc3)C2c2ccccc2)C1c1ccccc1` (stereo unspecified): the growth inhibition in test [1] was 9.9%; in test [2], -13.8%; in test [3], 9.25%; in test [4], 15%; in test [5] it was -21.7%; in test [6], 7.2%.
Regarding `CCOC(=O)CN`, the growth inhibition was -0.25% in test [1]; 7.7% in test [2]; 2.15% in test [3]; -0.4% in test [4]; -2% in test [5]; 14.1% in test [6].
`O=C(NC1c2ccccc2Oc2ccccc21)OCCCCl`: the growth inhibition in test [1] was -11.2%; in test [2], -3.1%; in test [3], 2.15%; in test [4], -7.05%; in test [5], 7.8%; in test [6], -5.1%.
Regarding `NC(=O)NC1=NCCC(=O)N1CCc1c[nH]c2ccccc12`, the growth inhibition was 51.3% in test [1]; 75.9% (active) in test [2]; 84.2% (active) in test [3]; 78.5% (active) in test [4]; 77.7% (active) in test [5]; 88% (active) in test [6].
As to `CN1CC=C(C#CC(C)(C)O)CC1`, the growth inhibition in test [1] was -13%; in test [2] it was -17.4%; in test [3], -0.65%; in test [4], 4.7%; in test [5], -5.9%; in test [6] it was -25.3%.
`O=C1CSC=C(c2ccccc2)O1`: the growth inhibition was 4.45% in test [1]; 4.4% in test [2]; -4.7% in test [3]; -40.8% in test [4]; -0.5% in test [5]; -19.4% in test [6].
`C=C(N1CCCCC1)N1CCCCC1`: the growth inhibition is -2.75% in test [1]; -25.1% in test [2]; -9.15% in test [3]; -46.5% in test [4]; -15.9% in test [5]; -11.4% in test [6].
Regarding `O=C(CCS(=O)(=O)CCC(=O)c1cccs1)c1cccs1`, the growth inhibition in test [1] was 4.2%; in test [2], 10.3%; in test [3], 1.9%; in test [4], -4.15%; in test [5] it was -3.55%; in test [6], 15.6%.
Regarding `CCOC(=O)c1ccc(NC(=O)Nc2cc(Cl)ccc2OC)cc1`, the growth inhibition in test [1] is 4%; in test [2], 46.1%; in test [3], 21%; in test [4], -2.9%; in test [5] it was 34%; in test [6] it was 19.7%.
